Laboratory results taken from PubChem BioAssay AID1159580 (chemical genetic matrix, 2015).
“And” between values parts separate entries of the source, which are not always exact repeats. Identical values can stand only once. Hit rate of the full screen: of about 5,500 compounds, about 2,000 (36%) were called active. About 18% were inconclusive and are not listed. Rule as the data show it: active = normalized growth mostly below about 0.91 (no sharp cut-off); inconclusive = no clear call, values can overlap the other calls; inactive = mostly above about 0.92. The list shows a part of the results.

Assay: chemical genetic growth profiling, strain panel (AID 1159580);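 also: tested at 20 µM; growth read once vehicle control cultures reached saturation at 30 °C; 1 = growth at the plate median or of vehicle wells; lower values mean less growth of the strain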
Settings: S. cerevisiae deletion strains, growth OD
[1] = locus YAL040C, strain CLN3, active compounds read low
[2] = locus YDR150W, strain NUM1, active compounds read low
[3] = locus YER002W, strain NOP16, active compounds read low
[4] = locus YNL175C, strain NOP13, active compounds read low
[5] = locus YNL197C, strain WHI3, active compounds read low
[6] = locus YNL224C, strain SQS1, active compounds read low
[7] = locus YOR083W, strain WHI5 (second series), active compounds read low
[8] = locus YPL055C, strain LGE1, active compounds read low

Measured: normalized growth

CCCCCCCCCCCCCC(=O)O[C@@H]1[C@@H](C)[C@@]2(O)[C@@H](C=C(CO)C[C@@]3(O)C(=O)C(C)=C[C@@H]23)C2C(C)(C)[C@@]21OC(C)=O (some centres not stated)
inactive: [1] 0.977 | locus YCL061C, strain MRC1 (second series), active compounds read low 0.992 | [2] 0.999 | locus YDR363W, strain ESC2, active compounds read low 0.999 | [3] 0.985 | locus YGR078C, strain PAC10, active compounds read low 0.972 | locus YNL128W, strain TEP1, active compounds read low 1.01 | [4] 1.01 | [5] 1.02 | [6] 1.01 | locus YNL322C, strain KRE1, active compounds read low 1 | [7] 1.01 | [8] 1.06 | locus YPL241C, strain CIN2, active compounds read low 0.997

Clc1cccc(Cl)c1NC1=NCCN1
inactive: locus YAL021C, strain ccr4, active compounds read low 0.973 | locus YAL026C, strain drs2, active compounds read low 1.01 | locus YAL030W, strain snc1, active compounds read low 0.993 | [1] 0.999 | locus YBL061C, strain skt5, active compounds read low 0.972 | locus YBR009C, strain hhf1, active compounds read low 1 | locus YBR021W, strain FUR4, active compounds read low 1.03 | locus YBR023C, strain chs3, active compounds read low 0.983 | locus YBR171W, strain sec66, active compounds read low 0.977 | locus YBR229C, strain ROT2, active compounds read low 0.999 | locus YBR231C, strain swc5, active compounds read low 0.998 | locus YBR279W, strain paf1, active compounds read low 1.01 | locus YCL011C, strain gbp2, active compounds read low 0.96 | locus YCL016C, strain dcc1, active compounds read low 0.962 | locus YCL029C, strain bik1, active compounds read low 1.02 | locus YCL061C, strain MRC1, active compounds read low 0.989 | locus YCL069W, strain vba3, active compounds read low 0.991 | locus YCR088W, strain abp1, active compounds read low 0.992 | locus YDL005C, strain med2, active compounds read low 0.996 | locus YDL035C, strain GPR1, active compounds read low 1.02 | locus YDL040C, strain nat1, active compounds read low 1.01 | locus YDL074C, strain BRE1, active compounds read low 1.03 | locus YDL101C, strain DUN1, active compounds read low 1.02 | locus YDL134C, strain PPH21, active compounds read low 1.01 | locus YDL185W, strain tfp1, active compounds read low 1.01 | locus YDL192W, strain arf1, active compounds read low 1.02 | locus YDR001C, strain nth1, active compounds read low 0.972 | locus YDR069C, strain doa4, active compounds read low 0.992 | locus YDR101C, strain arx1, active compounds read low 1.03 | locus YDR137W, strain rgp1, active compounds read low 0.959 | [2] 1.01 | locus YDR159W, strain sac3, active compounds read low 1.01 | locus YDR162C, strain NBP2, active compounds read low 1.01 | locus YDR195W, strain ref2 0.994 | locus YDR297W, strain sur2, active compounds read low 0.98 | locus YDR318W, strain mcm21, active compounds read low 1.02 | locus YDR334W, strain swr1, active compounds read low 0.954 | locus YDR335W, strain msn5, active compounds read low 0.973 | locus YDR388W, active compounds read low 1.01 | locus YDR392W, strain spt3, active compounds read low 0.904 | locus YDR502C, strain sam2, active compounds read low 1.03 | locus YEL003W, strain gim4, active compounds read low 0.984 | locus YEL037C, strain rad23, active compounds read low 0.999 | locus YEL061C, strain CIN8 (second series), active compounds read low 0.988 | locus YEL061C, strain CIN8, active compounds read low 1.01 | [3] 0.99 | locus YER015W, strain faa2, active compounds read low 1 | locus YER016W, strain bim1, active compounds read low 0.996 | locus YER110C, active compounds read low 1.02 | locus YER111C, strain swi4, active compounds read low 0.993 | locus YER155C, strain BEM2 (second series), active compounds read low 1 | locus YER155C, strain BEM2, active compounds read low 1.01 | locus YER167W, strain BCK2, active compounds read low 1.01 | locus YFR010W, strain ubp6, active compounds read low 0.998 | locus YGL078C, strain dbp3, active compounds read low 1.03 | locus YGL086W, strain mad1, active compounds read low 1.06 | locus YGL167C, strain pmr1, active compounds read low 0.991 | locus YGL173C, strain kem1, active compounds read low 0.985 | locus YGL227W, strain vid30, active compounds read low 0.992 | locus YGL240W, strain doc1, active compounds read low 0.995 | locus YGL248W, strain PDE1, active compounds read low 1.03 | locus YGL253W, strain hxk2, active compounds read low 0.963 | locus YGR135W, strain pre9, active compounds read low 1.04 | locus YGR229C, strain SMI1, active compounds read low 0.992 | locus YGR252W, strain gcn5, active compounds read low 1.05 | locus YHR013C, strain ard1, active compounds read low 0.965 | locus YHR027C, strain rpn1, active compounds read low 0.98 | locus YHR030C, strain SLT2, active compounds read low 1.01 and 0.969 | locus YHR079C, strain IRE1 (second series), active compounds read low 1.02 | locus YHR079C, strain IRE1, active compounds read low 0.98 | locus YHR094C, strain hxt1, active compounds read low 1.02 | locus YHR129C, strain ARP1, active compounds read low 1.01 | locus YHR142W, strain chs7, active compounds read low 0.932 | locus YHR200W, strain rpn10, active compounds read low 1.02 | locus YIL066C, strain RNR3, active compounds read low 1.01 | locus YIL073C, strain SPO22, active compounds read low 1.07 | locus YIL125W, strain kgd1, active compounds read low 1.02 | locus YIR030C, strain dcg1, active compounds read low 1.01 | locus YJL092W, strain hpr5, active compounds read low 0.994 | locus YJL095W, strain BCK1 (second series), active compounds read low 0.983 | locus YJL095W, strain BCK1, active compounds read low 1.04 and 0.975 | locus YJL115W, strain asf1, active compounds read low 0.969 | locus YJL129C, strain trk1, active compounds read low 0.97 | locus YJL134W, strain LCB3, active compounds read low 1.01 | locus YJL154C, strain vps35, active compounds read low 0.972 | locus YJL164C, strain tpk1, active compounds read low 0.996 | locus YJL166W, strain qcr8, active compounds read low 0.953 | locus YJL168C, strain set2, active compounds read low 1.02 | locus YJL187C, strain SWE1 (second series), active compounds read low 1.03 | locus YJL187C, strain SWE1, active compounds read low 1 | locus YJR043C, strain POL32, active compounds read low 1.03 | locus YJR066W, strain TOR1, active compounds read low 0.996 | locus YJR075W, strain HOC1, active compounds read low 1.01 | locus YKL009W, strain mrt4, active compounds read low 1.02 | locus YKL068W, active compounds read low 1 | locus YKL085W, strain MDH1 (second series), active compounds read low 1.06 | locus YKL085W, strain MDH1, active compounds read low 1.06 | locus YKL160W, strain elf1, active compounds read low 0.951 | locus YKL190W, strain CNB1, active compounds read low 1.01 | locus YKR001C, strain vps1, active compounds read low 1.01 | locus YKR026C, strain gcn3, active compounds read low 0.986 | locus YKR091W, strain srl3, active compounds read low 0.982 | locus YLL001W, strain dnm1, active compounds read low 0.933 | locus YLL026W, active compounds read low 0.986 | locus YLL041C, strain sdh2, active compounds read low 1 | locus YLR027C, strain aat2, active compounds read low 1.01 | locus YLR039C, strain RIC1, active compounds read low 1.01 | locus YLR058C, strain SHM2, active compounds read low 1.02 | locus YLR102C, strain apc9, active compounds read low 1.01 | locus YLR113W, strain HOG1, active compounds read low 0.951 | locus YLR221C, strain rsa3, active compounds read low 0.944 | locus YLR258W, strain gsy2, active compounds read low 0.985 | locus YLR262C, strain YPT6 (second series), active compounds read low 0.974 | locus YLR262C, strain YPT6, active compounds read low 0.982 | locus YLR268W, strain sec22, active compounds read low 1.02 | locus YLR320W, strain mms22, active compounds read low 0.944 | locus YLR330W, strain CHS5, active compounds read low 1.01 | locus YLR342W, strain FKS1 (second series), active compounds read low 1.01 | locus YLR342W, strain FKS1, active compounds read low 0.995 | locus YLR357W, strain rsc2, active compounds read low 0.974 | locus YLR370C, strain arc18, active compounds read low 0.968 | locus YLR371W, strain rom2, active compounds read low 1.01 | locus YLR384C, strain iki3, active compounds read low 0.988 | locus YLR418C, strain cdc73, active compounds read low 1.05 | locus YML016C, strain PPZ1, active compounds read low 1 | locus YML032C, strain rad52, active compounds read low 1.02 | locus YML120C, strain ndi1, active compounds read low 0.941 | locus YML124C, strain tub3, active compounds read low 1.01 | locus YMR058W, strain fet3, active compounds read low 0.99 | locus YMR078C, strain ctf18, active compounds read low 1.01 | locus YMR125W, strain sto1, active compounds read low 0.958 | locus YMR129W, active compounds read low 0.999 | locus YMR205C, strain PFK2, active compounds read low 0.947 | locus YMR223W, strain ubp8, active compounds read low 1.04 | locus YMR231W, strain pep5, active compounds read low 0.999 | locus YMR263W, strain SAP30, active compounds read low 0.988 | locus YMR307W, strain GAS1, active compounds read low 1.09 | locus YNL067W, strain RPL9B, active compounds read low 1.05 | locus YNL071W, strain lat1, active compounds read low 0.993 | [4] 1.01 | locus YNL183C, strain NPR1, active compounds read low 0.926 | [5] 0.999 | locus YNL209W, strain ssb2, active compounds read low 0.991 | [6] 1 | locus YNL233W, strain BNI4, active compounds read low 1.02 | locus YNL248C, strain rpa49, active compounds read low 0.995 | locus YNL250W, strain rad50, active compounds read low 1.02 | locus YNL271C, strain bni1, active compounds read low 1.02 | locus YNL298W, strain CLA4, active compounds read low 1.02 | locus YNL307C, strain MCK1, active compounds read low 1.02 | locus YNL322C, strain KRE1 (second series), active compounds read low 0.982 | locus YNR049C, strain mso1, active compounds read low 0.981 | locus YNR052C, strain pop2, active compounds read low 1.02 | locus YOL006C, strain TOP1, active compounds read low 1.18 | locus YOL012C, strain htz1 0.754 | locus YOL147C, strain pex11, active compounds read low 1.02 | locus YOR001W, strain rrp6, active compounds read low 1.04 | locus YOR061W, strain CKA2, active compounds read low 1.01 | locus YOR069W, strain VPS5, active compounds read low 1.01 | locus YOR070C, strain gyp1, active compounds read low 0.996 | locus YOR080W, strain dia2, active compounds read low 0.979 | [7] 0.997 | locus YOR083W, strain WHI5, active compounds read low 0.957 | locus YOR106W, strain vam3, active compounds read low 0.944 | locus YOR136W, strain idh2, active compounds read low 1.03 | locus YOR144C, strain elg1, active compounds read low 1.01 | locus YOR184W, strain ser1, active compounds read low 1.03 | locus YOR231W, strain MKK1, active compounds read low 0.989 | locus YOR265W, strain rbl2, active compounds read low 1 | locus YOR270C, strain vph1, active compounds read low 0.939 | locus YOR290C, strain snf2, active compounds read low 0.939 | locus YOR316C, strain cot1, active compounds read low 1.02 | locus YPL051W, strain arl3, active compounds read low 0.991 | [8] 1.04 | locus YPL078C, strain atp4, active compounds read low 0.954 | locus YPL106C, strain sse1, active compounds read low 0.94 | locus YPL240C, strain hsp82, active compounds read low 1 | locus YPL256C, strain CLN2, active compounds read low 0.993 | locus YPR119W, strain clb2, active compounds read low 1.02 | locus YPR141C, strain kar3, active compounds read low 1.01 | locus YPR163C, strain tif3, active compounds read low 1.01 | locus YPR167C, strain met16, active compounds read low 1.01 | strain wtn01, active compounds read low 1.04
